Screens (PubChem)
ELG1 genotox – qHTS screen for small molecules that induce genotoxicity in human embryonic kidney (HEK293T) cells expressing luciferase-tagged ELG1; Potency, µM (series often up to 46 µM), inactives show top-dose activity change, positive = activation, actives largely listed as activators; HEK293T ELG1-luciferase reporter, luminescence, 16 h; 1.3% of 330,000 active; AID 504466, 2011; also: % of control where 0% means no effect; nearly all actives have a fitted effect of over 60% in size
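DMSO vehicle served as control against compound-treated ELG1-luciferase HEK293T cells; exposure lasted 16 hr at 37 °C and 5% CO2, followed by ONE-Glo luminescence detection after 30 min.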
NPC1 promoter act – qHTS Assay for NPC1 Promoter Activators. Huh7 NPC1 promoter luciferase reporter, 24 h. Potency, µM (top dose mostly 9.22 µM), inactives show at the top dose activation, hits mostly activators. 2.4% of 320,000 active; also: % of control where 0% means no effect; nearly all actives have a fitted effect of over 60% in size
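Quantitative HTS used a cell-based reporter: Huh7 cells stably bearing the NPC1 promoter upstream of luciferase were treated with compounds for 24 h, and promoter activation was read as luminescence.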
ELG1 DNA repair – qHTS screen for small molecules that inhibit ELG1-dependent DNA repair in human embryonic kidney (HEK293T) cells expressing luciferase-tagged ELG1; HEK293T ELG1-luciferase reporter, luminescence, 16 h; DNA damage induced by 5-fluorouridine; Potency, µM (doses to about 46.1 µM), for the others: at the top dose activity change, negative = inhibition, hits mostly inhibitors; 2.3% of 330,000 active; AID 504467, 2011; also: % is scaled to controls: 0 for no effect and ±100 for the full control effect; nearly all actives have a fitted effect of over 55% in size
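5-Fluorouridine DNA damage + compound/DMSO, 2,000 cells/well, 16 h, 37 °C/5% CO2. ONE-Glo, 30 min RT, luminescence. Readout = decrease in reporter signal.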
SMN2 splice enh – qHTS Assay for Enhancers of SMN2 Splice Variant Expression | HEK293 SMN2-luciferase splicing reporter, luminescence, 30-36 h | Potency, µM (titrated, usually from 46.1 µM), for inactives: top-dose activity change, positive = activation, usual class: activators | 2.8% of 210,000 active; also: % of control where 0% means no effect; nearly all actives have a fitted effect of over 55% in size
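qHTS luciferase splicing reporter: luminescence rises when SMN2 exon 7 is included in transfected HEK293 cells. Compound exposure lasted 30-36 h at 37C, with 4.5 mM final sodium butyrate as control, followed by a ONE-Glo read.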
Rab9 prom act – qHTS Assay for Rab9 Promoter Activators; 2.8% of 320,000 active; Potency, µM (series often up to 9.22 µM), inactives show top-dose activation, negative = inhibition, actives largely listed as activators; Huh7 Rab9 promoter-luciferase reporter, luminescence, 24 h; AID 485297, 2010; also: % of control where 0% means no effect; nearly all actives have a fitted effect of over 60% in size
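Steps: seed 1500 Huh7 Rab9-luc cells per well, rest 2 h at 37 °C; add compound in DMSO; incubate 24 h; add luciferase reagent, 10 min ambient; read luminescence.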
FLuc modulator – qHTS profiling assay for firefly luciferase inhibitor/activator using purifed enzyme and Km concentrations of substrates (counterscreen for miR-21 project); Luciferin 4-monooxygenase (Photinus pyralis), P08659; Potency, µM (highest dose often 57.5 µM), for the others: at the highest dose activity change, negative = inhibition, actives largely listed as inhibitors; purified FLuc, Km substrates, luminescence inhibition; 6.9% of 360,000 active;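 also: plate controls were vehicle for no effect and reference inhibitor for full effect; nearly all actives have a fitted effect of over 55% in size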
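Purified P. pyralis luciferase, 10 nM final, with Km-level 10 uM D-luciferin and 10 uM ATP in 50 mM Tris acetate pH 7.5, 10 mM Mg acetate, 0.01% Tween-20, 0.05% BSA; 6-point qHTS titration about 60 µM downward; luminescence read.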
ELG1 FLuc counter – qHTS screen for small molecules that inhibit ELG1-dependent DNA repair: Hit Confirmation in Cell-Based Luciferin Assay; 3% of 350 active; Potency, µM (doses to about 46.1 µM), without a hit: at the top dose activity change, negative = inhibition, usual class: inhibitors; cell-free firefly luciferase luminescence counter-screen, ViewLux; AID 624247, 2012; shares compounds with ELG1 DNA repair; also: % is scaled to controls: 0 for no effect and ±100 for the full control effect
ELG1 Luc conf – HTS assay for small molecules that inhibit ELG1-dependent DNA repair in human embryonic kidney (HEK293T) cells expressing luciferase-tagged ELG1: Hit Confirmation; AID 624248, 2012; shares compounds with ELG1 DNA repair; Potency, µM (series often up to 46.1 µM), inactives show top-dose activity change, negative = inhibition, most hits filed as inhibitors; HEK293T ELG1-luciferase levels, luminescence; cells co-treated with 5-fluorouridine; 68% of 670 active; also: % is scaled to controls: 0 for no effect and ±100 for the full control effect; nearly all actives have a fitted effect of over 55% in size
ELG1-Luc MMS – MMS-stimulated human ELG1 repair inhibition, confirmed | shares compounds with ELG1 DNA repair | HEK293T luciferase-tagged ELG1 level, MMS stimulated | Potency, µM (series often up to 46.1 µM), inactives show at the highest dose activity change, negative = inhibition, actives largely listed as inhibitors | 53% of 670 active | AID 624249; also: % is scaled to controls: 0 for no effect and ±100 for the full control effect; nearly all actives have a fitted effect of over 60% in size
ELG1 5-FU – qHTS screen for small molecules that inhibit ELG1-dependent DNA repair: Hit Confirmation with 5FU Viability; shares compounds with ELG1 DNA repair; cell viability with 5-FU, ELG1-dependent repair; Potency, µM (series often up to 46.1 µM), for inactives: at the highest dose activity change, negative = viability loss, most hits filed as cytotoxic; 670 tested, under 10 active;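 also: ELG1-luc HEK293T cells cotreated with 5-fluorouridine at 10 µM final; viability measured 16 h after compound addition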
ELG1 MMS cell – qHTS screen for small molecules that inhibit ELG1-dependent DNA repair: Hit Confirmation with MMS Viability | shares compounds with ELG1 DNA repair | Cell viability with MMS, ELG1-dependent DNA repair | Potency, µM (titrated, usually from 46.1 µM), for inactives: at the highest dose activity change, negative = viability loss, most hits filed as cytotoxic | 33% of 670 active | AID 624251, 2012;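 also: ELG1-luc HEK293T cells co-treated with 10 µM MMS; viability read 16 h after compound addition; % is scaled to controls: 0 for no effect and ±100 for the full control effect; nearly all actives have a fitted effect of over 60% in size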
ELG1 unstim viab – qHTS screen for small molecules that inhibit ELG1-dependent DNA repair: Hit Confirmation with Unstimulated Viability Assay; Potency, µM (doses to about 45.9 µM), inactives show top-dose activity change, negative = loss of viability, usual class: cytotoxic; AID 624252, 2012; cell viability counter-screen, unstimulated, luminescence; shares compounds with ELG1 DNA repair; 8% of 900 active;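 also: compound exposure lasted 16 hours before reading; % is scaled to controls: 0 for no effect and ±100 for the full control effect; nearly all actives have a fitted effect of over 55% in size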
FLuc enzyme – qHTS screen for small molecules that inhibit ELG1-dependent DNA repair: Hit Confirmation in Biochemical Luciferin Assay; shares compounds with ELG1 DNA repair; purified firefly luciferase, luminescence counter-screen; Potency, µM (titrated, usually from 57.5 µM), without a hit: top-dose activity, negative = inhibition, most hits filed as inhibitors; 10% of 350 active; also: % is scaled to controls: 0 for no effect and ±100 for the full control effect
Active calls of the source: *; ? = inconclusive; . = no result given; [ ] = remark or other dose. A selection: hits, their analogues and other compounds. The true share with any hit is near 9.3%. Calls follow the shape of the dose curve; as a rule, active = well fitted curve in the direction sought with a large enough effect; inconclusive = small, poorly fitted or top-dose-only effect, or another doubt; inactive = no such curve, though single readings can be large; an effect the other way counts as inactive or inconclusive. Potency is read from the fitted curve at half-maximal effect.

SMILES	ELG1 genotox	NPC1 promoter act	ELG1 DNA repair	SMN2 splice enh	Rab9 prom act	FLuc modulator	ELG1 FLuc counter	ELG1 Luc conf	ELG1-Luc MMS	ELG1 5-FU	ELG1 MMS cell	ELG1 unstim viab	FLuc enzyme
COC(=O)C1=C(C)NC(=O)/C1=C\c1cc(C)n(-c2cc(C)cc(C)c2)c1C	-3.7%	0.7%	?	-14.0%	-1.0%	-13.0%	.	.	.	.	.	.	.
Cc1cccc(C(C)C)c1NC(=O)c1ccc(OCC2CCCO2)cc1 (stereo unspecified)	-3.6%	.	?	.	.	.	.	.	.	.	.	.	.
COc1ccc(CCNC(=O)CN2c3cccc4cccc(c34)S2(=O)=O)cc1OC	0.4%	1.4%	2.59µM*	.	4.5%	2.4%	.	?	19.9%	?	-1.1%	?	.
COc1ccc(C(=O)c2ccccc2)c2c(O)ccc(C(=O)c3ccccc3)c12	-1.2%	-11.8%	?	-79.1%	-20.7%	-0.3%	.	4.99µM*	1.58µM*	-2.9%	2.23µM*	?	.
COc1ccc2c(c1OC)C(=O)N1c3ccccc3C(=O)N(c3ccccc3)C21 (stereo unspecified)	-11.5%	-5.2%	?	-38.1%	12.7%	-4.0%	-11.0%	2.23µM*	5µM*	-0.4%	?	?	0.7%
COc1cccc(NC(=O)COC(=O)c2sccc2C)c1	?	.	?	.	.	.	.	.	.	.	.	-4.4%	.
CCOC(=O)C1=C(CN2CCN(C(=O)c3ccco3)CC2)NC(=O)NC1c1ccc(C)cc1 (stereo unspecified)	0.2%	20.7%	-1.2%	.	-1.2%	0.0%	.	.	.	.	.	.	.
Oc1ccccc1-c1cc(-c2ccccc2)n[nH]1	?	.	?	.	.	.	.	.	.	.	.	-1.9%	.
Cn1c(C(=O)NCC2CCCO2)cc2c(=O)[nH]c3ccccc3c21 (stereo unspecified)	0.7%	-6.6%	-1.5%	5.9%	2.6%	9.1%	.	.	.	.	.	.	.
CC1(C)Cc2c(C#N)c(SCCOc3ccccc3)nc(N3CCOCC3)c2CO1	-14.5%	-8.9%	2.51µM*	-54.9%	10.6%	4.7%	.	3.53µM*	?	?	-9.4%	?	.
CCOC(=O)c1c(C)[nH]c(C(=O)NNC(=O)c2ccccc2F)c1C	?	.	?	.	.	.	.	.	.	.	.	-9.1%	.
